Source: PubChem BioAssay
Hits are enriched below; roughly 15% of the tested compounds scored in any of these assays.
12-LOX inh – blocks human arachidonate 12S-lipoxygenase. P18054. purified 12hLO, xylenol orange hydroperoxide absorbance. Potency, µM (doses to about 108 µM), for inactives: at the highest dose activity change, negative = inhibition, actives largely listed as inhibitors. hit rate 1.1% among 580,000
Target sequence (P18054 whole entry, looked up): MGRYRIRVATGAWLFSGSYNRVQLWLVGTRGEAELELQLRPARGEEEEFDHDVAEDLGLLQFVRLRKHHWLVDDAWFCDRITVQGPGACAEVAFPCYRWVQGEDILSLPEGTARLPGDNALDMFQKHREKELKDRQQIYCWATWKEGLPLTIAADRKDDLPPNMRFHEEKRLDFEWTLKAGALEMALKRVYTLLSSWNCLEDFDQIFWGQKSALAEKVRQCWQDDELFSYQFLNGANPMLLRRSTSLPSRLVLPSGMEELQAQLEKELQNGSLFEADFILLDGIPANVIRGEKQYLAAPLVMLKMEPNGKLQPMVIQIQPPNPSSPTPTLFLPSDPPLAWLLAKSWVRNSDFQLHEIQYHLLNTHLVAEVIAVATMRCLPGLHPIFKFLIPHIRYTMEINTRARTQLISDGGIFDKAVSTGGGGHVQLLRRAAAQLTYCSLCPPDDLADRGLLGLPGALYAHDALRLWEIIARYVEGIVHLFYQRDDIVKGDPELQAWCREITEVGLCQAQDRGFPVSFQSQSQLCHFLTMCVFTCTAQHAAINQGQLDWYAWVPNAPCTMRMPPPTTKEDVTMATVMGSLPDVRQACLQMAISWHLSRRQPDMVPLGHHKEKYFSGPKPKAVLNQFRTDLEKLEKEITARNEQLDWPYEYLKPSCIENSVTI
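Hydroperoxide product was detected by ferrous iron/xylenol orange as the 573 to 405 nm absorbance ratio. Arachidonic acid at 40 uM (final) was turned over for 30 min at room temperature by 150 nM human 12hLO, pH 7.0 Hepes buffer, after 15 min compound preincubation.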
ELG1 DNA repair – ELG1-dependent DNA repair inhibition; HEK293T ELG1-luciferase reporter, luminescence, 16 h; DNA damage induced by 5-fluorouridine; Potency, µM (top dose mostly 46.1 µM), inactives show top-dose activity change, negative = inhibition, hits mostly inhibitors; hit rate 2.3% among 330,000; AID 504467; further: nearly all actives have a fitted effect of over 55% in size
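In this reporter screen, reduction of luminescence relative to DMSO vehicle indicated activity. Compounds and 5-fluorouridine were added together to 2,000 cells per well, incubated for 16 hr at 37 °C, then developed with ONE-Glo.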
TDP1 cell noCPT – qHTS for Inhibitors of human tyrosyl-DNA phosphodiesterase 1 (TDP1): qHTS in cells in absence of CPT; hit rate 15% among 420,000; AID 686978, 2013; DT40 Tdp1-/- hTDP1 cells, no CPT, ATP luminescence, 48 h; Potency, µM (highest dose often 46.2 µM), inactives show top-dose activity change, negative = growth inhibition, most hits filed as inhibitors; further: nearly all actives have a fitted effect of over 55% in size
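Cells were dispensed at 400 per well, compounds added by pin tool, plates incubated ≥48 hr at 37 °C, then CellTiter-Glo added for 30 min at room temperature before luminescence reading. Line: DT40 Tdp1-/- complemented with hTDP1; camptothecin omitted.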
RORg inh – inhibitors of mouse ROR gamma transcriptional activity. P51450. Drosophila S2 Gal4-RORgamma UAS-luciferase reporter, 20 h. Potency, µM (highest dose often 53.6 µM), for the others: at the top dose activity change, negative = inhibition, usual class: inhibitors. hit rate 5.4% among 310,000. AID 2551; further: nearly all actives have a fitted effect of over 60% in size
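A Gal4/UAS one-hybrid system in insect cells: metallothionein-promoter Gal4–ROR gamma fusion plus Photinus luciferase reporter. Copper sulfate 700 uM final, 20 hr ambient incubation, luminescent detection after 10 min with reagent.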
VP16 counter – inhibits Gal4-VP16 luciferase reporter, ROR gamma counter-screen | Drosophila S2 Gal4-VP16 UAS-luciferase, luminescence, 20 h | hit rate 3.5% among 310,000 | Potency, µM (top dose mostly 53.6 µM), inactives show top-dose activity, negative = inhibition, most hits filed as inhibitors;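 further: Gal4-VP16 expression switched on by copper sulfate through the metallothionein promoter; nearly all actives have a fitted effect of over 50% in size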
TDP1 cell CPT – DT40-hTDP1 cell growth loss with CPT; chicken DT40 Tdp1-/-;hTDP1 cells + 20 nM CPT, ATP luminescence, 48 h; Potency, µM (top dose mostly 46.2 µM), without a hit: at the top dose activity change, negative = growth inhibition, usual class: inhibitors; hit rate 12% among 420,000; further: nearly all actives have a fitted effect of over 55% in size
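Chicken DT40 Tdp1-/- cells stably complemented with human TDP1 were seeded at 400 cells/well in medium containing 20 nM camptothecin, exposed to pin-transferred compounds, and grown at 37 °C for at least 48 hr. Viability was read as ATP luminescence.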
* hit, by the source's call; u = inconclusive; x = no result given; ! = a repeat was not active; [ ] = remark or other dose. The call rests on the fitted dose curve; in most records, active means well fitted curve in the direction sought with a large enough effect; inconclusive means small, poorly fitted or top-dose-only effect, or another doubt; inactive means no such curve, though single readings can be large; an effect the other way counts as inactive or inconclusive. On the % scale 0 is the no-effect control and ±100 the full control effect; potency means the concentration at half of the fitted maximal effect.

SMILES | 12-LOX inh | ELG1 DNA repair | TDP1 cell noCPT | RORg inh | VP16 counter | TDP1 cell CPT
NC(N)=N/N=C(\N=Nc1ccccc1)c1cccc2cccnc12 | -2% | x | 21µM* | x | x | 23µM*
Cc1ccc2[nH]c(=O)c(CN(CCCN3CCOCC3)Cc3nnnn3C3CCCC3)cc2c1 | 11% | 15% | -18% | 23% | 0% | u
Cn1cc(C(=O)N2CCN(S(=O)(=O)c3ccc(F)cc3)CC2)c2ccccc21 | -5% | x | x | x | x | x
COCCCNC(=S)Nc1ccc(C)cc1[N+](=O)[O-] | u | u | -1% | -23% | 1% | -2%
COc1ccc(CNC(=O)CSc2ccccc2C(=O)OCC(=O)C(C)(C)C)cc1 | -20% | x | x | x | x | x
CCn1cc(CN2CCN(C(=O)c3ccsc3)CC2)ccc1=O | -4% | x | x | x | x | x
CCn1c(COc2ccc(C(C)C)cc2)nnc1SCC(=O)Nc1nccs1 | 2% | -4% | -19% | 11µM* | u | -25%
Cc1ccccc1-n1c2nc(=O)[nH]c(=O)c-2cc2c(Cl)cccc21 | u | x | 0.52µM* | x | x | 0.82µM*
CCN1C(=O)[C@H]2[C@@H](c3ccc(-c4ccc5c(c4)OCO5)cc3)N3CCC[C@@]3(C(=O)OC)[C@H]2C1=O | -11% | u | 12µM* | x | x | u
Cc1cc(C(=O)NC2CCCCC2)c2ccccc2n1 | -5% | x | x | x | x | x
CCCc1cc(NCCOCCO)n2c(nc3ccccc32)c1C#N | -2% | x | 12µM* | x | x | u
CCc1cc(=O)oc2c(C)c(OCC(=O)c3ccc(OC)cc3)ccc12 | 25% | x | x | x | x | x
CCNc1ncc2nc(-c3ccc(F)cc3)c(=O)n(Cc3ccc(F)cc3)c2n1 | u | x | 5% | -17% | 3% | -14%
CSc1ccccc1CNC(=O)C1(C)CCCN1CC(C)C (stereo not drawn) | -5% | x | 23µM* | x | x | 26µM*
C=CCOc1nc2c(c(=O)n(C)c(=O)n2C)n1Cc1ccc(Cl)cc1 | u | u | 15µM* | 22% | u | 16µM*
Cc1cc(-c2ccccc2)nc(Oc2ccc(C(C)(C)C)cc2)c1S(C)(=O)=O | 8% | -21% | 21µM* | 18% | -15% | u
Cc1cc(C)c(OCC(=O)Nc2nonc2-c2ccccc2)c(C)c1 | 6% | x | x | x | x | x
Cc1ccc2c(c1)c(=O)c1ccccc1n2CCCC(=O)Nc1ccc(C)c(F)c1 | -24% | x | u | x | x | u
O=C(NC[C@H]1OC[C@@H](NC2CCC2)[C@@H]1O)c1ccccc1 | 17%[176 µM] | x | x | x | x | x
CCCCC/C=C/C1=CC(=O)C[C@H](c2ccc(OC)c(OC)c2)C1 | -13% | -24% | 10µM* | x | x | 21µM*
O=c1c2c(nc3n1CCCCC3)sc1c(O)c(Br)ccc12 | u | u | -20% | 8.9µM* | 4.5µM* | -2%
Cc1ccc(CNS(=O)(=O)c2ccc(N3CCCCS3(=O)=O)cc2)cc1 | -13% | x | 16µM* | x | x | 12µM*
CCS(=O)(=O)c1ccc2oc(SCC(=O)NC34CC5CC(CC(C5)C3)C4)nc2c1 | -13% | 0% | 13µM* | 20% | -8% | u
NC(=O)CCN1CCc2onc(-c3ccccc3F)c2C1 | 46% | x | x | x | x | x
c1ccc(COn2nnc3ccccc32)c(COn2nnc3ccccc32)c1 | -16% | u | 10µM* | -8% | -3% | 18µM*
SMILES | 12-LOX inh | ELG1 DNA repair | TDP1 cell noCPT | RORg inh | VP16 counter | TDP1 cell CPT
O=C(Nc1cccc(N2C(=O)C=CC2=O)c1)c1cccs1 | 35µM* | u | x | x | x | x
CC1CCN(CCCCNC(=O)/C=C/c2ccc(OC(F)(F)F)cc2)CC1 | 0% | x | x | x | x | x
COc1ccc(-c2noc([C@H](C)O)c2C(=O)NC(C)C)cc1 | -4%[176 µM] | x | x | x | x | x
C[C@@H]1ON(C)[C@H]2C[C@H]3c4[nH]c5ccc(-c6ccc7c(c6)OCO7)cc5c4CCN3C(=O)[C@@H]12 | u | x | 9.2µM* | x | x | 13µM*
O=C(NNC(=S)Nc1ccc(Cl)c(Cl)c1)c1ccccn1 | u | 27% | 1.5µM* | u | -12% | 2.9µM*
CCOc1ccc(CCNC(=O)CCc2cn(Cc3ccc(F)cc3)c3ccccc23)cc1 | -18% | x | 21µM* | x | x | u
O=C(NCc1ccncc1)c1nc(-c2ccc(Br)o2)no1 | 20% | x | x | x | x | x
O=C(Cn1nnc(-c2ccccc2)n1)Nc1cccc(S(=O)(=O)N2CCOCC2)c1 | 11% | 3% | 12µM* | x | x | u
Cc1cc(=O)[nH]c(N/N=C/c2ccc(Cl)cc2Cl)n1 | 0% | u | -7% | -25% | 6% | -5%
c1ccc2c(c1)OCC(c1nn3c(Cn4nnc5ccccc54)nnc3s1)O2 (stereo not drawn) | u | u | u | u | 6%[0.365 µM] | 26µM*
Cc1ccc(SCC(=O)Nc2ccc(S(=O)(=O)Nc3nccs3)cc2)cc1 | -11% | 3% | 3.7µM* | 5% | -2% | u
CC(C)(C)c1ccc(NC(=O)CON=C(N)c2ccccc2)cc1 | -2% | 10% | 29µM* | x | x | u
O=S(=O)(c1ccccc1)N1CCN(c2nc(-c3cccnc3)nc3ccccc23)CC1 | -20% | u | 21µM* | x | x | u
CCOC(=O)c1ccc(NC(=O)CSc2nc(=O)n3cccc(C)c3n2)cc1 | u | -16% | 13µM* | x | x | 21µM*
O=S(Cc1ccccc1)Cc1ccc(Cl)cc1Cl (stereo not drawn) | 44% | x | x | x | x | x
